Test results from the supplement of paper PMC3616981.
± gives the standard deviation of the averaged measurements.

Compound: CC(C)c1cccc(C(C)C)c1N1C(=O)c2ccc(O)cc2C1=O
Assay: BioMAP readout fold decrease vs vehicle (vehicle/treated); higher = stronger decrease of the readout vs vehicle (values <1 mean increase)
Procedure: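 BioSeek BioMAP human primary cell (co-)culture systems (3C, 4H, LPS, SAg, BE3C, CASM3C, hDFCGF, KF3CT) treated with 5HPP-33 at 1.48, 4.44, 13.3 and 40 µM. Read-outs are protein levels by ELISA, proliferation and SRB total protein. Duplicate rows per assay are averaged as replicates. Tested in ToxCast Phase II for this study; exposure time not stated.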
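Note: Co-cultures of keratinocytes, bronchial epithelial and smooth muscle cells, fibroblasts, HUVECs and PBMCs under stimuli like LPS, TNF-α, IFN-γ, IL-1β, TGF-β or EGF, SRB reflecting cytotoxicity.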

| Target | BioMAP readout fold decrease (1.48 µM) | BioMAP readout fold decrease (4.44 µM) | BioMAP readout fold decrease (13.3 µM) | BioMAP readout fold decrease (40 µM) |
| --- | --- | --- | --- | --- |
| BE3C_uPAR | 1.02 ± 0.013 | 1.0603 ± 0.00083 | 1.1 ± 0.012 | 1.26 ± 0.022 |
| 4H_VEGFRII | 1.07 ± 0.028 | 1.03 ± 0.021 | 1.2 ± 0.076 | 1.45 ± 0.069 |
| CASM3C_TissueFactor | 1.0008 ± 0.00028 | 1.023 ± 0.0054 | 1.04 ± 0.026 | 1.22 ± 0.015 |
| 3C_IL8 | 0.994 ± 0.019 | 0.925 ± 0.011 | 0.7655 ± 0.0039 | 1.132 ± 0.0075 |
| 3C_TissueFactor | 0.903 ± 0.018 | 0.906 ± 0.021 | 0.943 ± 0.014 | 1.43 ± 0.2 |
| CASM3C_VCAM1 | 1.05 ± 0.029 | 1.0767 ± 0.00049 | 1.19 ± 0.023 | 1.55 ± 0.021 |
| KF3CT_ICAM1 | 0.999 ± 0.092 | 1.03 ± 0.037 | 0.9245 ± 0.0078 | 1.08 ± 0.062 |
| SAg_Proliferation | 1.22 ± 0.15 | 1.7 ± 0.1 | 1.76 ± 0.053 | 10.3 ± 0.41 |
| LPS_VCAM1 | 1.14 ± 0.055 | 1.55 ± 0.14 | 2.13 ± 0.16 | 3.55 ± 0.13 |
| LPS_IL1a | 0.781 ± 0.039 | 0.8356 ± 0.0034 | 0.965 ± 0.057 | 1.56 ± 0.039 |
| BE3C_IP10 | 1.1 ± 0.12 | 1.15 ± 0.0028 | 1.65 ± 0.029 | 3.38 ± 0.11 |
| LPS_PGE2 | 0.966 ± 0.071 | 0.863 ± 0.057 | 0.841 ± 0.037 | 0.776 ± 0.044 |
| BE3C_PAI1 | 1.18 ± 0.056 | 1.236 ± 0.012 | 1.5 ± 0.03 | 1.91 ± 0.13 |
| CASM3C_MCP1 | 1.07 ± 0.045 | 1.137 ± 0.0029 | 1 ± 0.016 | 0.9734 ± 0.002 |
| CASM3C_IL8 | 1.02 ± 0.02 | 1.074 ± 0.0085 | 0.938 ± 0.016 | 0.872 ± 0.025 |
| LPS_MCSF | 1.081 ± 0.0067 | 1.32 ± 0.11 | 1.686 ± 0.0043 | 2.21 ± 0.14 |
| BE3C_TGFb1 | 1.05 ± 0.079 | 1.09 ± 0.061 | 1.117 ± 0.0036 | 1.32 ± 0.1 |
| hDFCGF_SRB | 1 ± 0.034 | 0.959 ± 0.0096 | 1.19 ± 0.017 | 2.06 ± 0.21 |
| 4H_VCAM1 | 0.977 ± 0.017 | 0.978 ± 0.044 | 1.06 ± 0.018 | 2.2 ± 0.07 |
| LPS_SRB | 0.935 ± 0.012 | 1.032 ± 0.0086 | 1.277 ± 0.0063 | 1.87 ± 0.066 |
| KF3CT_TGFb1 | 1.03 ± 0.011 | 1.044 ± 0.0031 | 1.11 ± 0.021 | 2.33 ± 0.15 |
| hDFCGF_MIG | 1.01 ± 0.012 | 1.01 ± 0.0026 | 1.02 ± 0.027 | 1.42 ± 0.031 |
| CASM3C_uPAR | 1.15 ± 0.1 | 1.21 ± 0.037 | 1.29 ± 0.05 | 2.6 ± 0.26 |
| LPS_CD40 | 1.33 ± 0.17 | 1.67 ± 0.1 | 2.699 ± 0.02 | 4.12 ± 0.32 |
| LPS_Eselectin | 1.07 ± 0.019 | 1.17 ± 0.034 | 1.24 ± 0.012 | 1.91 ± 0.12 |
| hDFCGF_IL8 | 1.03 ± 0.018 | 0.964 ± 0.017 | 0.8858 ± 0.0045 | 0.9866 ± 0.0065 |
